Source: PubChem BioAssay (National Center for Advancing Translational Sciences (NCATS))
Shiga inhibitor – inhibitors of Shiga toxin in Vero cells; Vero cells, Shiga toxin protein synthesis inhibition reporter; inhibition, % at 38.7 µM; 290,000 tested, 9.2% active; in the data active = inhibition mostly above about 28%, no sharp cut-off; inactive = mostly below about 43%
Pf growth 48h – inhibits P. falciparum growth in the first generation, 48 h | Potency, µM (titrated, usually from 28.7 µM), most hits filed as inhibitors | P. falciparum luciferase growth in erythrocytes, 48 h | AID 504832 | 310,000 tested, 5.9% active
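In quantitative HTS format, infected erythrocytes bearing luciferase-reporter parasites were treated for a single generation at 37 C. Luminescence after adding detection reagent served as the growth measure.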
LASV entry inh – Lassa virus entry inhibition. Lassa virus pseudotype entry inhibition, cell reporter. Potency, µM (highest dose often 37.9 µM), actives largely listed as inhibitors. 300,000 tested, 1.2% active; calls by dose curve; tested in HEK293 cells; also: nearly all actives have a fitted effect of over 50% in size
Cycloheximide cs – counter-screen for Shiga toxin inhibitors: cycloheximide protein synthesis inhibition | 300,000 tested, 12% active | max response, % | AID 2314 | cell reporter, cycloheximide protein synthesis inhibition counterscreen; in the data active = max response mostly above about 13%, no sharp cut-off; inactive = mostly below about 14%; also: read at 38.3 µM for the half of the compounds with a filed dose
Pf growth 96h – P. falciparum growth inhibition at 96 hours | P. falciparum luciferase reporter growth, 96 h | 320,000 tested, 6.9% active | Potency, µM (titrated, usually from 28.7 µM), usual class: inhibitors
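Parasite growth measured via integrated firefly luciferase reporter in P. falciparum. Infected erythrocytes at 2% hematocrit, 0.05% parasitemia final were treated 96 hours at 37 C under 5% CO2, and luminescence was read.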
MARV entry inh – blocks Marburg virus binding to or entry into cells. 300,000 tested, 1.8% active. Potency, µM (highest dose often 37.8 µM), hits mostly inhibitors. Marburg virus pseudotyped entry inhibition, cell reporter; calls by dose curve; tested in HEK293 cells
Large screens that a line does not name were inactive. The list is not random: actives were taken first. Their share in the collection is about 19%. Unless noted, calls follow the shape of the dose curve; as a rule, active = well fitted inhibition curve with a large enough effect; inconclusive = small, poorly fitted or top-dose-only effect, or another doubt; inactive = no such curve, though single readings can be large or run the other way.

Cc1csc2ncc(C(=O)Nc3ccccc3F)c(=O)n12	Cycloheximide cs 24 (no result: LASV entry inh, MARV entry inh)
O=C(c1cc(COc2ccc(F)cc2Cl)on1)N1CCN(C2CCCCC2)C(=O)C1	LASV entry inh inconclusive, MARV entry inh inconclusive
Cc1noc(C)c1COc1ccccc1C(=O)N1CCN(S(=O)(=O)c2cccc([N+](=O)[O-])c2)CC1	Pf growth 48h inconclusive, Pf growth 96h inconclusive (no result: Shiga inhibitor, Cycloheximide cs)
COc1ccc(-c2cc(NCc3ccccn3)n3ncnc3n2)cc1	Pf growth 48h inconclusive (no result: LASV entry inh)
O=C(CS(=O)(=O)c1ccccc1)Nc1ccc(Cl)cn1	Shiga inhibitor 67 (no result: LASV entry inh, MARV entry inh)
C/C(CC(=O)Nc1cccc(Cl)c1)=N\NC(=O)Cc1ccc(Cl)cc1	Pf growth 96h inconclusive
COc1ccc(CCNC(=S)N2CCC(C(=O)c3ccc(F)cc3)CC2)cc1OC	Pf growth 48h inconclusive, LASV entry inh inconclusive, MARV entry inh inconclusive
COC(=O)c1cc2sccc2n1Cc1nc(-c2cccc(Br)c2)oc1C	none (no result: Shiga inhibitor, Pf growth 48h, LASV entry inh, Cycloheximide cs, Pf growth 96h)
COC(=O)C1[C@@H](OC)C(OC(=O)COc2ccc(OC)cc2)C[C@@H]2CN3CCc4c([nH]c5cc(OC)ccc45)[C@H]3C[C@H]12 (stereo not given in full)	Pf growth 48h 8.5µM, Pf growth 96h 6.7µM (no result: Shiga inhibitor, LASV entry inh, Cycloheximide cs, MARV entry inh)
c1ccc2c(c1)CCN(c1nc3cc4c(cc3s1)OCO4)C2	Shiga inhibitor 97, LASV entry inh inconclusive, Cycloheximide cs 40
Cc1sc2ncnc(N3CCN(S(=O)(=O)c4ccc(Br)cc4)CC3)c2c1C	none (no result: Shiga inhibitor, Pf growth 48h, Cycloheximide cs, Pf growth 96h)
CCOC(=O)C1(Cc2cccc(OC)c2)CCCN(C(=O)c2cc(C)oc2C)C1 (stereo not given)	Shiga inhibitor 76.0, Pf growth 48h inconclusive, Cycloheximide cs 39.4 (no result: LASV entry inh, MARV entry inh)
O=C(NC1CCCCC1)c1noc2c1CCCCC2	Shiga inhibitor 72, LASV entry inh inconclusive, Cycloheximide cs 39, MARV entry inh inconclusive
COc1ccc(C2C=C(c3ccc(Cl)cc3)Nc3nc(NC(C)=O)nn32)cc1 (stereo not given)	Pf growth 48h inconclusive (no result: LASV entry inh)
COc1cc(C2C(C(C)=O)=C(O)C(=O)N2c2ccc(C)cc2)ccc1O (stereo not given)	none
Cc1cc(C)c(NS(=O)(=O)c2cccc3cccnc23)c(C)c1	Pf growth 48h inconclusive
CCOC(=O)c1c(CN2CCOCC2)n(-c2ccccc2)c2cc(Br)c(OC)cc12	Pf growth 48h inconclusive, LASV entry inh 9.2µM, MARV entry inh inconclusive (no result: Pf growth 96h)
CCc1cc(=O)oc2c3c(cc(OCC(=O)NCCN4CCOCC4)c12)OC(C)(C)CC3	Pf growth 48h inconclusive, Pf growth 96h 9.3µM (no result: LASV entry inh, MARV entry inh)
CN(C)S(=O)(=O)c1cccc(NC(=O)c2sccc2-c2ccccc2)c1	Pf growth 48h inconclusive, Pf growth 96h inconclusive, MARV entry inh inconclusive
COc1ccc(CCNS(=O)(=O)c2cn(C)cn2)cc1OC	Pf growth 96h inconclusive (no result: LASV entry inh, MARV entry inh)
CCOc1ccc2nc(NC(=O)NC3CCCCC3)sc2c1	Pf growth 48h inconclusive, LASV entry inh inconclusive
Cc1ccccc1NC(=O)CSc1nc2c(c(-c3ccco3)c1C#N)CCCC2	Pf growth 96h inconclusive
Cc1cc(C)c2c(CN3CCC(C)CC3)cc(=O)oc2c1	Shiga inhibitor 61, Cycloheximide cs 38, MARV entry inh inconclusive
C=CCNC(=O)CN(Cc1ccccc1)S(=O)(=O)c1ccc(C)cc1	Pf growth 48h inconclusive (no result: LASV entry inh, MARV entry inh)
CC(=O)c1ccc(-c2c(C)cc3oc(=O)cc(-c4ccccc4)c3c2C)cc1	Shiga inhibitor active, Cycloheximide cs 30 (no result: Pf growth 48h, LASV entry inh, Pf growth 96h, MARV entry inh)
Cc1ccc(NCC(=O)c2ccccc2)cc1Cl	Shiga inhibitor 102, Pf growth 48h inconclusive, Cycloheximide cs 24, Pf growth 96h inconclusive
CCC1C(=O)N=C(SCC(=O)Nc2ccc(C)cc2)N(c2ccccc2)C1=O (stereo not given)	none
CC(C)C(=O)NC(=O)[C@@H]1CCCN1C(=O)C=Cc1ccccc1	none (no result: Shiga inhibitor, Pf growth 48h, LASV entry inh, Cycloheximide cs, Pf growth 96h)
COc1ccccc1/C=C/C(=O)Nc1ccc2c(c1)OCCO2	Shiga inhibitor 99, LASV entry inh inconclusive, Cycloheximide cs 56, Pf growth 96h 13µM, MARV entry inh inconclusive
COc1ccc(C(=O)N/N=C/C(=O)c2ccccc2)cc1	Shiga inhibitor 49, Cycloheximide cs 43, MARV entry inh inconclusive
COc1cccc(CN(C)C(=O)c2cccc(NC(=O)CC3SC(N4CCCCC4)=NC3=O)c2)c1OC (stereo not given)	Pf growth 48h 10µM, Pf growth 96h 9.3µM (no result: Shiga inhibitor, LASV entry inh, Cycloheximide cs, MARV entry inh)
CCc1ccc(N(C)S(=O)(=O)c2ccc3[nH]cc(C(=O)NCC4CCCO4)c(=O)c3c2)cc1 (stereo not given)	none (no result: Shiga inhibitor, Pf growth 48h, Cycloheximide cs, Pf growth 96h, MARV entry inh)
Cn1c(-c2ccc(Br)o2)nc2ccccc21	LASV entry inh inconclusive, Cycloheximide cs 29, MARV entry inh inconclusive
